The record followed here is PubChem BioAssay (NCI).

Molecules are shown by their SMILES. Values joined by “and” are separate entries in the source; they are usually repeats but may differ in a detail not shown here. Equal values may be shown once. The panel holds about 83,000 compounds, 20% with a hit somewhere; the sample as a whole holds those more often.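 How to read the values: 0–100, growth inhibition (40 = 60% inhibited); 0, no net growth; -100 to 0, cell death (-40 = 40% of starting cells died; -100 = all dead).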 Active and inactive are the calls of the source. Rule for the calls: active = growth percent below 10; inactive = the rest.

The test concerns MDA-MB-468 breast. The experiment in a line: NCI-60 one-dose screen, 48 h (100 = growth as untreated, 0 = no growth, -100 = all killed). The following applies: 10 µM unless noted.
`CN1CCCCC1C(C)(O)c1ccccc1` (stereo not given): the growth is 102% (inactive).

Turning to `CCn1cnc2c(Nc3cccc(Cl)c3)nc(N[C@@H]3CCCC[C@@H]3N)nc21`, the growth was -22% (active).

`Clc1ccc(COC(Cn2ccnc2)c2ccc(Cl)cc2Cl)c(Cl)c1` (stereo not given): the growth is 33.3% (inactive).

For the compound `Cc1cc(NC(=O)NCCCOc2ccc(N3C(N)=NC(N)=NC3(C)C)cc2Cl)ccc1S(=O)(=O)F`, the growth is 7.83% (active).

For `O=C(N/N=C/c1ccc(N(CCCl)CCCl)cc1)c1cc(=O)[nH]c(=O)[nH]1`, the growth is -0.0833% (active).

In the case of `Clc1ccc(COC(Cn2ccnc2)c2ccc(Cl)cc2Cl)cc1` (stereo not given), the growth was 39.7% (inactive).

Take `CCCCOC(N)=O`: the growth is 101% (inactive).

On to `CC[C@H](C)[C@@H]1OC(=O)C(C)(C)[C@H](O)[C@H](Cc2ccccc2)OC(=O)[C@H](C(C)C)OC(=O)[C@@H](NC(=O)c2cccc(NC=O)c2O)[C@@H](C)OC1=O`, for which the growth is 9.86% (active).

As to `C[C@]12CCc3nc(Nc4ccccc4F)sc3C1=CC[C@@H]1[C@@H]2CC[C@]2(C)C(=O)CC[C@@H]12`, the growth is 23.7% (inactive).

With `Cc1ccc(C(=O)NCCCOc2ccc(N)cc2Cl)cc1S(=O)(=O)F`, the growth was 84.6% (inactive).

Consider `O=C1C=CC(=O)C2C1C1(Cl)C(Cl)=C(Cl)C2(Cl)C1(Cl)Cl` (stereo not given), for which the growth was 5.2% (active).

For the compound `c1ccc2c(c1)sc1ccccc12`, the growth was 97.2% (inactive).

Regarding `Cc1cc([N+](=O)[O-])c(Cl)cc1NS(=O)(=O)c1ccccc1`, the growth is 59.4% (inactive).

Regarding `CCN1C(=O)NC(=O)C(C)(N2C(=O)c3c(F)c(F)c(F)c(F)c3C2=O)C1=O` (stereo not given), the growth was -6.73% (active).

`COc1ccc(/C=C\c2cc(OC)c(OC)c(OC)c2)cc1OCC(=O)Nc1nc2ccc(OC(F)(F)F)cc2s1`: the growth is -22.1% (active).

As to `NC(=O)SCC(=O)Nc1ccc([As](=O)(O)O)cc1`, the growth was 87.2% (inactive).

`CC(=O)Nc1ccc(Cc2ccc(NC(C)=O)cc2)cc1`: the growth was 95.6% (inactive).

In the case of `O=C(Cc1ccccc1)c1ccccc1`, the growth is 106% (inactive).

On to `COS(=O)(=O)c1ccccc1`, for which the growth is 114% (inactive).

Take `COC(=O)[C@H](Cc1ccccc1)NNC(=O)c1csc([C@@H](C[C@H](C(C)C)N(C)C(=O)[C@@H](NC(=O)[C@H]2CCCCN2C)C2CC2)OC(C)=O)n1`: the growth is -11.2% (active).

In the case of `O=C1c2ccccc2C(=O)C(Cl)C1Cl` (stereo not given), the growth was -89.9% (active).

In the case of `O=C1C2CCC1C(N1CCCC1)CC2` (stereo not given), the growth is 105% (inactive).

As for `Cn1cc(C(=O)C[n+]2ccccc2)c2ccccc21`, the growth was 88% (inactive).

As for `COC(=O)[C@@H](C)C[C@H](Cc1ccccc1)NC(=O)c1csc([C@@H](C[C@H](C(C)C)N(C)C(=O)[C@H](C)NC(=O)[C@H]2CCCN2C)OC(C)=O)n1`, the growth is 25.8% (inactive).

`CC1(C)[C@H](O)[C@H](F)C[C@@]2(C)Oc3ccc(C(=O)Nc4ccc5c(c4)NC(=O)C54CCN(CCCCC#N)CC4)cc3C[C@H]12`: the growth was 7.2% (active).

On to `CNC(=O)Oc1ccc(C(C)(C)C)cc1OC(=O)NC`, for which the growth is 88.4% (inactive).

Take `CCOC(=O)[C@@H](C)C[C@H](Cc1ccccc1)NC(=O)c1csc([C@@H](C[C@H](C(C)C)N(C)C(=O)[C@@H](NC(=O)[C@H]2CCCCN2C)C(C)(C)C)OC(C)=O)n1`: the growth was 10.7% (inactive).

For the compound `N#C[Se]CCN1C(=O)C2C(C1=O)[C@H]1C=C[C@@H]2S1` (stereo not given in full), the growth is -19.7% (active).

For the compound `Cc1c(NS(=O)(=O)c2ccccc2)ccc([N+](=O)[O-])c1Cl`, the growth was 34.5% (inactive).

`CC1(C)N=C(N)N=C(N)N1c1ccc(OCCCCOc2ccc(S(=O)(=O)F)cc2)c(Cl)c1`: the growth was -16.2% (active).

On to `O=P(N1CC1)(N1CC1)N1CCc2ccccc21`, for which the growth is 95.2% (inactive).

In the case of `O=C(O)c1ccc(=O)[nH]c1`, the growth was 95.8% (inactive) and 102% (inactive).

As for `CCOc1c(Cl)cc(CNC(C)C(O)c2ccccc2)cc1OC` (stereo not given), the growth is 32.5% (inactive).

In the case of `C/C=C/CC(C)C(O)[C@H](NC(=O)[C@@H]1CCCN1C(=O)C(C)(C)NC(=O)CCCCCCCCC)C(=O)N[C@@](C)(CC)C(=O)N[C@@H](CCC(N)=O)C(=O)N[C@H](CCC(N)=O)C(=O)NC(C)(C)C(=O)NC(C)(C)C(=O)N[C@@H](CCC(N)=O)C(=O)N[C@H](CC(C)C)C(=O)N[C@H](CO)CC(C)C` (stereo not given in full), the growth was -53.4% (active) and 16.1% (inactive).

As to `CC1(C)CC2(CC(C)(C)c3cc(O)c(O)cc32)c2cc(O)c(O)cc21`, the growth is 83.1% (inactive).
